From article PMC7862700, “An all-to-all approach to the identification of sequence-specific readers for epigenetic DNA modifications on cytosine” come the findings set out here.

Test in all cases: DAPPL (digital affinity profiling via proximity ligation, sequencing); 10 mM Tris-HCl pH 7.5, 50 mM NaCl, 1 mM DTT, 4% glycerol, room temperature, 30 min; GST-TFs on glutathione beads, 16-mer random dsDNA library, 0.1% formaldehyde crosslink after washing; high values mean tight binding
What all share (settings): protein: recombinant; tags: N-terminal GST; dsDNA, one strand shown

Assay [1] concerns the target T1, FLI1 (Homo sapiens, UniProt Q01543 1-452).
T1 sequence: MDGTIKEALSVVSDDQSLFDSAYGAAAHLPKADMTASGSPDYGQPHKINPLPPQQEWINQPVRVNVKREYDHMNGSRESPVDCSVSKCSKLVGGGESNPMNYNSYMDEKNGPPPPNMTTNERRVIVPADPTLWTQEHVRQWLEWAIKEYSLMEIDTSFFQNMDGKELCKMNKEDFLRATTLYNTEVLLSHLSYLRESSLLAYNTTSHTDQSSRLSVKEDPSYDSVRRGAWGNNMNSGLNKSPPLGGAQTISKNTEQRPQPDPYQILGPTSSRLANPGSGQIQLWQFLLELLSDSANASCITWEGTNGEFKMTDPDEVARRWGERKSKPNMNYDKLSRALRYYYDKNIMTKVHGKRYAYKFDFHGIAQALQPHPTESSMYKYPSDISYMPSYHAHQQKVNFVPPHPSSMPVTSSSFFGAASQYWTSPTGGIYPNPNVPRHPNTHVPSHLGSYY
Summed up: (§1)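 A tag-only sample was pooled with DNA-barcoded human transcription factors that had been expressed in yeast as GST fusions and captured on glutathione beads. The pools were incubated for 30 min at room temperature with 200 nmole of a random double-stranded 16-mer DNA library in Tris/NaCl/DTT/glycerol buffer, then washed, crosslinked with 0.1% formaldehyde, proximity-ligated (BsaI/T4 ligase, 1 h, 37 °C), PCR-amplified and sequenced on an Illumina NextSeq500. Binding signal is each hexamer's read frequency for a factor divided by its frequency for the tag-only sample.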

Assay [2] addresses T2, GABPA (Homo sapiens, UniProt Q06546 1-454).
T2 sequence: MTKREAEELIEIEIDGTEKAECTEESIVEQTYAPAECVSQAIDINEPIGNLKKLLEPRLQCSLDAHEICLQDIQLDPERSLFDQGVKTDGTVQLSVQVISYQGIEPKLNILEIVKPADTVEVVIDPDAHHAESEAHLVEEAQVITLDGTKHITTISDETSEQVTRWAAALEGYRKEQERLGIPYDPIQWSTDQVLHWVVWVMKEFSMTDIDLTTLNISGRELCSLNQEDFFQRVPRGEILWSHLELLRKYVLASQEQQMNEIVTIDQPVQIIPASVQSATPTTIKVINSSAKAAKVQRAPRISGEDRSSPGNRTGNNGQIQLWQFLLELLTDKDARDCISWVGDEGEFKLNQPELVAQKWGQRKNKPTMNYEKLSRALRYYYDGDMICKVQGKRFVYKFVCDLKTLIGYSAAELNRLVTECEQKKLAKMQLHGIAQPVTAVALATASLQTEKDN
Put shortly:
as §1

For assay [3], the target named is T3, ERG (Homo sapiens, UniProt P11308 1-479).
T3 sequence: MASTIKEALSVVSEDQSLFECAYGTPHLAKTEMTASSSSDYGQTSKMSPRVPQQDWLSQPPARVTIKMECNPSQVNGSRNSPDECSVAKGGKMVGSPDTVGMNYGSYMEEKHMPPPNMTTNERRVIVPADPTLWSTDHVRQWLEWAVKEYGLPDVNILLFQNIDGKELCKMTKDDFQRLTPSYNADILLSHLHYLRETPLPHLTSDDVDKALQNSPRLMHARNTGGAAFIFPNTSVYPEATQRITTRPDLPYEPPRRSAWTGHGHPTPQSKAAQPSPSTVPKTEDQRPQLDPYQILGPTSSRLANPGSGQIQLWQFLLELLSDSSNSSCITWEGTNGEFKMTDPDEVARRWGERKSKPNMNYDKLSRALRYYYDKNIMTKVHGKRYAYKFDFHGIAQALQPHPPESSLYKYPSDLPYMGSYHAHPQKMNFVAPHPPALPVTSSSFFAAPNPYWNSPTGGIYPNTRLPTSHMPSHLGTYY
Summed up:
as §1

The target in assay [4] is ELF1 (Homo sapiens, UniProt P32519 1-619). Summed up: as §1
The target of assay [5] is T4, EHF (Homo sapiens, UniProt Q9NZC4 1-300).
T4 sequence: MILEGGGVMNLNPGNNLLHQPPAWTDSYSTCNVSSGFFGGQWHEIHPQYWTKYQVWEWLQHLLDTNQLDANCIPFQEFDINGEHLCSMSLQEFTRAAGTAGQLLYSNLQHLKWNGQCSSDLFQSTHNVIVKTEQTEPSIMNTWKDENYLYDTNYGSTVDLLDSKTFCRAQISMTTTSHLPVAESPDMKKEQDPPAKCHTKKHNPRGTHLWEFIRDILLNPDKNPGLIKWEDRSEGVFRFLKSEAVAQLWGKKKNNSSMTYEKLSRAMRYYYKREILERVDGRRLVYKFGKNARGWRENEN
Summed up:
as §1

Assay [6] addresses SPI1 (Homo sapiens, UniProt P17947 1-270). Put shortly:
as §1

Assay [7] addresses SPIB (Homo sapiens, UniProt Q01892 1-262). Summed up: as §1
In assay [8] the target is T5, FEV (Homo sapiens, UniProt Q99581 1-238).
T5 sequence: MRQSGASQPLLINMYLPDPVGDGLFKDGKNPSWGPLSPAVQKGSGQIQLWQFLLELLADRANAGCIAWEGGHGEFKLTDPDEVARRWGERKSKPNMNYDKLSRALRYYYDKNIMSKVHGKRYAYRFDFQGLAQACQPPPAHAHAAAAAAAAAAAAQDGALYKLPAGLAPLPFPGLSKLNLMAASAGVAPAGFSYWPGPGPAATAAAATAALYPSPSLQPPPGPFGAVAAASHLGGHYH
Summed up:
as §1

Assay [9] deals with ETV5 (Homo sapiens, UniProt P41161 1-510). Put shortly:
as §1

The target in assay [10] is T6, SPIC (Homo sapiens, UniProt Q8N5J4 1-248).
T6 sequence: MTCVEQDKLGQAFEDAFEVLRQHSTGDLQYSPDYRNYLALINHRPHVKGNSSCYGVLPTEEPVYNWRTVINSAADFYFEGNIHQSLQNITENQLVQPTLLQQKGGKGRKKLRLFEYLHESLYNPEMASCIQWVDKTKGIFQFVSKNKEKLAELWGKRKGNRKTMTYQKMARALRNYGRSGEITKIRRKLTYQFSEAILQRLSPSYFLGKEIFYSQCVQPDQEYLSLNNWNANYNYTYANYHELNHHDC
Put shortly: as §1

For assay [11], the target named is ELF4 (Homo sapiens, UniProt Q99607 1-663). Summed up:
as §1

The target of assay [12] is ETV1 (Homo sapiens, UniProt P50549 1-477). Summed up:
as §1

For assay [13], the target named is T7, ERF (Homo sapiens, UniProt P50548 1-548).
T7 sequence: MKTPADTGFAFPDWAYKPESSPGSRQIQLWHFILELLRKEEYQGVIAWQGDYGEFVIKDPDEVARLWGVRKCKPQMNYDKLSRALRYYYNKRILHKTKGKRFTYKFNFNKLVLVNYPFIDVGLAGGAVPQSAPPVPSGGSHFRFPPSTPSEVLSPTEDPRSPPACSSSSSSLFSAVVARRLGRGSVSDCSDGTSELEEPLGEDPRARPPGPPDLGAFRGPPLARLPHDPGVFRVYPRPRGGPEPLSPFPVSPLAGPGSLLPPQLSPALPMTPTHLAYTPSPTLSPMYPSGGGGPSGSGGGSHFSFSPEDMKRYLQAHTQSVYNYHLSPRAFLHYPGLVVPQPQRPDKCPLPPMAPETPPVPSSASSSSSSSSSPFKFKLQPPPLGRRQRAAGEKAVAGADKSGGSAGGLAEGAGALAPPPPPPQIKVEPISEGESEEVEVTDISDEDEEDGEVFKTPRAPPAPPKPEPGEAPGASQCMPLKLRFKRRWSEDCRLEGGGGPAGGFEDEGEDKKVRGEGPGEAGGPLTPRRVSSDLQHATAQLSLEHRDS
Put shortly: as §1

Assay [14] has as its target T8, ETV3L (Homo sapiens, UniProt Q6ZN32 1-361).
T8 sequence: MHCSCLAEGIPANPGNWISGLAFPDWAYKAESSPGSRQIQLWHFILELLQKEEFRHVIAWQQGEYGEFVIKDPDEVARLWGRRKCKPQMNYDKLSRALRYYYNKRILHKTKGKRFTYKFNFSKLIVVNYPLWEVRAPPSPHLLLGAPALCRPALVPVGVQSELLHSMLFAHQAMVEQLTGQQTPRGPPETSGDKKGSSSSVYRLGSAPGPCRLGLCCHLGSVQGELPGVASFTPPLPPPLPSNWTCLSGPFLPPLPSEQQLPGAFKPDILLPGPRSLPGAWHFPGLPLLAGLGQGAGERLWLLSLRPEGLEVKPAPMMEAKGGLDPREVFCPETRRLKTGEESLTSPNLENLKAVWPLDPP
Put shortly: as §1

For assay [15], the target named is T9, ETS2 (Homo sapiens, UniProt P15036 1-469).
T9 sequence: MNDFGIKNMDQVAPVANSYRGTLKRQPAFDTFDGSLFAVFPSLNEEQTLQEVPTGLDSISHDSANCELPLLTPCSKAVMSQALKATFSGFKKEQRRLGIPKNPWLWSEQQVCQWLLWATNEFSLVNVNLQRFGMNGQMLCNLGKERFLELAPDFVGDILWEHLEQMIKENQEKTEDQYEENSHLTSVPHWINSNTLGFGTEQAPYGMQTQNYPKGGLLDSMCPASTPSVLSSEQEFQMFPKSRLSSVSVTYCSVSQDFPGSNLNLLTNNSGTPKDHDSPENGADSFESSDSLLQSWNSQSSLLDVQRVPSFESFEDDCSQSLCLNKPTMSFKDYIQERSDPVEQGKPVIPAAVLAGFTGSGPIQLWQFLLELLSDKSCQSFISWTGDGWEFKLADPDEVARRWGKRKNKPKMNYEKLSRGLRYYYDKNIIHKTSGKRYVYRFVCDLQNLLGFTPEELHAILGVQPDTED
Put shortly: as §1

For assay [16], the target named is T10, SPDEF (Homo sapiens, UniProt O95238 1-335).
T10 sequence: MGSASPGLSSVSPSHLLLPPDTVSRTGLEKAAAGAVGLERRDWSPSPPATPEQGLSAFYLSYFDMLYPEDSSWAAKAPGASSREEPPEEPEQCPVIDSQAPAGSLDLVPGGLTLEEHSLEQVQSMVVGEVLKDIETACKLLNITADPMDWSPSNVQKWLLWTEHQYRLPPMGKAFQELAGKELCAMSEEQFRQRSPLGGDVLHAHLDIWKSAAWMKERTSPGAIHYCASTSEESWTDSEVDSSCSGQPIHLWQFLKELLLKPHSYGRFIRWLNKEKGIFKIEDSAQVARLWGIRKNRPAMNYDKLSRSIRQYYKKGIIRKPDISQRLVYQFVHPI
Put shortly: as §1

Assay [17] concerns the target T11, ELF5 (Homo sapiens, UniProt Q9UKW6-2 1-255).
T11 sequence: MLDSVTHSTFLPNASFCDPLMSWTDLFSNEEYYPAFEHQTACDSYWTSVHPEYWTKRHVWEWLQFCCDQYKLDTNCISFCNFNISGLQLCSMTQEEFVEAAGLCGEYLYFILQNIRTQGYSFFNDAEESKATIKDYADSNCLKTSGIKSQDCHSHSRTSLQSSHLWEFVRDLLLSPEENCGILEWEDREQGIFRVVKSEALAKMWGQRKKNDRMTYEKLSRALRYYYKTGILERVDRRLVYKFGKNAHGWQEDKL
Put shortly: as §1

For assay [18], the target named is T12, ETV3 (Homo sapiens, UniProt P41162-2 1-143).
T12 sequence: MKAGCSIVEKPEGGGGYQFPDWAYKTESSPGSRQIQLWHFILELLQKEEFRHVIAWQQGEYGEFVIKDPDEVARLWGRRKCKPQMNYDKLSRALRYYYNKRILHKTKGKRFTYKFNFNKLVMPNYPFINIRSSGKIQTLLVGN
Summed up: as §1

Assay [19] deals with ETV6 (Homo sapiens, UniProt P41212 1-452). Put shortly: as §1
ETV6, sequence (P41212 whole entry): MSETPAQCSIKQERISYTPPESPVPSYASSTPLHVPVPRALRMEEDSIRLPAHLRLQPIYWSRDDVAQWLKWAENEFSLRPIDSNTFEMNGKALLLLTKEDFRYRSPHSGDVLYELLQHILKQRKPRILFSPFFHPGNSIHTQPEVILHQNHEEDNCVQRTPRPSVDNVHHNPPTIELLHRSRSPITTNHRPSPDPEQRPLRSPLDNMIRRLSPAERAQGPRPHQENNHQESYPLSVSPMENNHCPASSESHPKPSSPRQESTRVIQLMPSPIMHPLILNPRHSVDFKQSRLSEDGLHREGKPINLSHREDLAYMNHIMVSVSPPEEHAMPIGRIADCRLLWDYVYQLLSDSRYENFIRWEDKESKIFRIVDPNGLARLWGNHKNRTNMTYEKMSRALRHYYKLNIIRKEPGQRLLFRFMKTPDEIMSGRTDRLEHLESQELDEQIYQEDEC

ETV5, sequence (P41161 whole entry): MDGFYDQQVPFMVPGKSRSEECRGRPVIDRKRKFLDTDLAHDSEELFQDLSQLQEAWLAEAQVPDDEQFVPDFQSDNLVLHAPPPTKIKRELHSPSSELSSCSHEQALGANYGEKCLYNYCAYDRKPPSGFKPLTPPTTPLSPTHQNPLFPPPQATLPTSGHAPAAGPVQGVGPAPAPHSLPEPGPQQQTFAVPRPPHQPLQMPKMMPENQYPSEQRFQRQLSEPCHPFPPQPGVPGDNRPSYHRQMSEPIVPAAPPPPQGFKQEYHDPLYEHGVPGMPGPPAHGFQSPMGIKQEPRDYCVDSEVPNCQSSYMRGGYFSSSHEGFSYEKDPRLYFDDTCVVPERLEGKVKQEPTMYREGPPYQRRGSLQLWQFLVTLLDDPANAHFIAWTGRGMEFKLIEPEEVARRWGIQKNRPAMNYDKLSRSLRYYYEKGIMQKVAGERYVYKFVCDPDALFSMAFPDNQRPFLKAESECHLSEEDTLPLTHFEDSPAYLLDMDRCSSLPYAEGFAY
ELF1, sequence (P32519 whole entry): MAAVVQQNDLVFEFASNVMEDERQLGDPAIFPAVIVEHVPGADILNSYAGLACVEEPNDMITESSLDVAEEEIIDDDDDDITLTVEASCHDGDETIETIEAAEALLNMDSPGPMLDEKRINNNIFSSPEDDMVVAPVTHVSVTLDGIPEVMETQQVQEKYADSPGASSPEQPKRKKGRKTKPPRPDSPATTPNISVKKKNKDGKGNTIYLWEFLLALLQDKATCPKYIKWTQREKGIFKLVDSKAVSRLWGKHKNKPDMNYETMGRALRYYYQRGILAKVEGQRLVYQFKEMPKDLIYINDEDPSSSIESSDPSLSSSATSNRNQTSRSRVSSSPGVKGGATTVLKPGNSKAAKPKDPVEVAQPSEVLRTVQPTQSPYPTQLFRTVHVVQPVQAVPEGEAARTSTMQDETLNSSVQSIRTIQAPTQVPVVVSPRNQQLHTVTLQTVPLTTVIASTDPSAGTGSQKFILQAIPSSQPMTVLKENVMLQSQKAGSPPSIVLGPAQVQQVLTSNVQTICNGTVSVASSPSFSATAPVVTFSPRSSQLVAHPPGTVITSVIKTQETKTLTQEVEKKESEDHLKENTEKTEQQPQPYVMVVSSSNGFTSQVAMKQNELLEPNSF
ELF4, sequence (Q99607 whole entry): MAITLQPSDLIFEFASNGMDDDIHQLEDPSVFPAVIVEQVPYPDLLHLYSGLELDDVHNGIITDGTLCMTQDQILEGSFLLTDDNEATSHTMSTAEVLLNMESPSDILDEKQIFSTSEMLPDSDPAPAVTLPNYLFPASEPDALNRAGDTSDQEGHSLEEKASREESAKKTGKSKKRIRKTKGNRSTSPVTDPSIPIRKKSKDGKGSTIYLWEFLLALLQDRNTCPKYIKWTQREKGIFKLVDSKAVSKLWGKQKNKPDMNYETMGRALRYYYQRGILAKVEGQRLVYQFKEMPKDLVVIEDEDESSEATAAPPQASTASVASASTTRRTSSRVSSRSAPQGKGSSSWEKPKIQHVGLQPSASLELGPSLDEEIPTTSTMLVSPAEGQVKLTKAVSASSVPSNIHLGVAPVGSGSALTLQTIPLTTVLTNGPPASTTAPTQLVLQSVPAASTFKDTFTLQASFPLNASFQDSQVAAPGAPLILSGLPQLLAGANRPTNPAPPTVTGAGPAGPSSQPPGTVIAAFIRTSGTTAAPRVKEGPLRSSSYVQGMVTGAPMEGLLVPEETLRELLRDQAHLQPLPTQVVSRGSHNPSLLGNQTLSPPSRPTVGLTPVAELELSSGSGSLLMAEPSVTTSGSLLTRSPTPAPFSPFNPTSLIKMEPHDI
SPIB, sequence (Q01892 whole entry): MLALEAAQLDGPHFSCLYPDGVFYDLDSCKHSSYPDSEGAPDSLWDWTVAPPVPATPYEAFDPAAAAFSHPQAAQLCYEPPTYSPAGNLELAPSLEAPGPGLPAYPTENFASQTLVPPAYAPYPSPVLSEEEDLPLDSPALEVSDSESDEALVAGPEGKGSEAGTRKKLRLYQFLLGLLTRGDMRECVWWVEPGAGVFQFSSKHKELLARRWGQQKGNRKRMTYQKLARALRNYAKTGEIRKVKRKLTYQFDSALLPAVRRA
ETV1, sequence (P50549 whole entry): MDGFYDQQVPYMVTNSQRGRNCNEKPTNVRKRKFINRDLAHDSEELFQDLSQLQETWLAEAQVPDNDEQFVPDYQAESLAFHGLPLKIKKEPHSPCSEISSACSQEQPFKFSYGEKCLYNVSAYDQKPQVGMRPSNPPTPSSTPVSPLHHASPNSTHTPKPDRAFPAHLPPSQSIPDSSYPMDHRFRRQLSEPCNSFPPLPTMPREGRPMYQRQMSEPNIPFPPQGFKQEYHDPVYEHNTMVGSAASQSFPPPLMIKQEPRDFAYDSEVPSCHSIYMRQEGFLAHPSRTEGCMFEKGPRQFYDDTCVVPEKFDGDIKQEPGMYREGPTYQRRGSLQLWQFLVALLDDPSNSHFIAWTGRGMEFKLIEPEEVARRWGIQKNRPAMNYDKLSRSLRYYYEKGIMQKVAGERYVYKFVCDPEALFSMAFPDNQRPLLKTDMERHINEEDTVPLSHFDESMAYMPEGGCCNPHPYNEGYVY

Regarding GTCCTG, the binding signal was 1.09 fold enrichment (6-mer frequency, TF over GST control) in assay [1]; 1.05 fold enrichment (6-mer frequency, TF over GST control) in [2]; 1.17 fold enrichment (6-mer frequency, TF over GST control) in assay [3]; 1.15 fold enrichment (6-mer frequency, TF over GST control) in assay [4]; 1.09 fold enrichment (6-mer frequency, TF over GST control) in [5]; 1.16 fold enrichment (6-mer frequency, TF over GST control) in [6]. Besides, the binding signal in [7] was 1.15 fold enrichment (6-mer frequency, TF over GST control); in assay [8], 1.1 fold enrichment (6-mer frequency, TF over GST control); in [9], 1.08 fold enrichment (6-mer frequency, TF over GST control); in assay [10] it was 1.3 fold enrichment (6-mer frequency, TF over GST control); in [11], 1.09 fold enrichment (6-mer frequency, TF over GST control); in assay [12] it was 1.17 fold enrichment (6-mer frequency, TF over GST control). For the same sequence, the binding signal in assay [13] was 1.08 fold enrichment (6-mer frequency, TF over GST control); in assay [14], 1.19 fold enrichment (6-mer frequency, TF over GST control); in [15], 1.02 fold enrichment (6-mer frequency, TF over GST control); in assay [16] it was 1.34 fold enrichment (6-mer frequency, TF over GST control); in assay [17] it was 1.3 fold enrichment (6-mer frequency, TF over GST control); in assay [18], 1.2 fold enrichment (6-mer frequency, TF over GST control). For the same sequence, the binding signal in assay [19] is 1.16 fold enrichment (6-mer frequency, TF over GST control).
